The panel holds about 79,000 compounds, 15% with a hit somewhere; the sample as a whole holds those more often. A number with no mark means an inactive call. Calls of active or inactive are those of the source. No stated cut-off is given here; in the data, active means growth inhibition above about 70%; inactive means the rest.
Legend:
[1] = NCI Yeast Anticancer Drug Screen. Data for the rad50 strain (AID 155);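 further: 0% = growth of vehicle-only cultures of the same strain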; conditions: S. cerevisiae rad50 strain growth inhibition, stronger effect = higher value
Method in brief: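 Compounds were tested on a yeast strain with an engineered DNA damage repair alteration; the reported value is growth inhibition normalised to vehicle treatment.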

[2] = NCI Yeast Anticancer Drug Screen. Data for the mec2-1 strain (AID 157); conditions: S. cerevisiae mec2-1 strain, stronger effect = higher value
Method in brief: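 Mutant yeast (mec2-1) grown with compound; growth inhibition relative to vehicle control reported.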

[3] = NCI Yeast Anticancer Drug Screen. Data for the sgs1 mgt1 strain (AID 161);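 further: 0% = growth of cultures given vehicle only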; conditions: S. cerevisiae sgs1 mgt1 strain, stronger effect = higher value
Method in brief: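 Growth of a repair-deficient yeast mutant was monitored after compound treatment and expressed as inhibition relative to vehicle-treated cultures.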

[4] = NCI Yeast Anticancer Drug Screen. Data for the cln2 rad14 strain (AID 165);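 further: 0% = growth equal to vehicle treated cultures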; conditions: S. cerevisiae cln2 rad14 strain, stronger effect = higher value
Method in brief: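 Readout is yeast growth inhibition versus vehicle-treated controls, using a strain with cln2 and rad14 alterations exposed to compound.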

[5] = NCI Yeast Anticancer Drug Screen. Data for the mlh1 rad18 strain (AID 175); conditions: S. cerevisiae mlh1 rad18 strain growth inhibition, stronger effect = higher value
Method in brief: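 Genetically defined yeast (DNA repair-deficient) exposed to compounds; growth inhibition determined relative to vehicle.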

[6] = NCI Yeast Anticancer Drug Screen. Data for the bub3 strain (AID 167); conditions: S. cerevisiae bub3 mutant strain, stronger effect = higher value
Method in brief: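 Growth of a checkpoint-deficient yeast mutant is measured after compound exposure. Values represent inhibition relative to vehicle.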

[7] = at 5.0 µM (retest, dose inferred, filed as 0.5)
[8] = at 50.0 µM (retest, dose inferred, filed as 5.0)

| Structure (SMILES) | growth inhibition [1, 7] [%] | growth inhibition [1, 8] | growth inhibition ([1]; at 50.0 µM) | growth inhibition [2, 7] [%] | growth inhibition [2, 8] | growth inhibition ([2]; at 50.0 µM) | growth inhibition [3, 7] | growth inhibition [3, 8] | growth inhibition ([3]; at 50.0 µM) | growth inhibition [4, 7] [%] | growth inhibition [4, 8] | growth inhibition ([4]; at 50.0 µM) | growth inhibition [5, 7] [%] | growth inhibition [5, 8] | growth inhibition ([5]; at 50.0 µM) | growth inhibition [6, 7] [%] | growth inhibition [6, 8] | growth inhibition ([6]; at 50.0 µM) |
| --- | --- | --- | --- | --- | --- | --- | --- | --- | --- | --- | --- | --- | --- | --- | --- | --- | --- | --- |
| CN(C)c1ccc(C(=O)C2CCCC(C)(C)C2)cc1 (stereo unspecified) | 22 | 65% | 90.7% (active) | 24 | 78% (active) | 93.5% (active) | 13% | 77% (active) | 91.5% (active) | 7 | 27% | 88.3% (active) | 24 | 68% | 94.8% (active) | – | – | – |
| CCCCC1=NCCc2c1cc1c([nH]c3ccccc31)c2C | -3 | 57% | 9.2% | -19 | 7% | 46.2% | -8% | 85% (active) | 52.5% | -1 | 26% | 48% | 3 | 97% (active) | 56.4% | -3 | 35% | 76% (active) |
| O=c1c(O)c(-c2ccc(Cl)cc2)oc2cc(O)ccc12 | 4 | 52% | 88.7% (active) | 2 | 86% (active) | 77.7% (active) | 1% | 54% | 89.7% (active) | – | – | – | 7 | 50% | 91.5% (active) | 3 | 51% | 59.5% |
| Nc1ncnc2c1c(-c1ccccc1)cn2-c1ccccc1 | 38 | 78% (active) | 97.8% (active) | 31 | 58% | 97.3% (active) | 71% (active) | 93% (active) | 99% (active) | 20 | 53% | 95.2% (active) | 27 | 82% (active) | 98.5% (active) | – | – | – |
| O=C1CCCC/C1=C\c1ccc(Br)cc1 | 1 | 96% (active) | 80.2% (active) | -21 | 99% (active) | 86.7% (active) | -28% | 99% (active) | 90.7% (active) | 9 | 95% (active) | 88.3% (active) | -17 | 99% (active) | 92.7% (active) | -55 | 99% (active) | 89.4% (active) |
